High-throughput results (PubChem BioAssay)
MEKK3 PB1 HTS = modulators of MEKK3-MEK5 PB1 binding, primary screen, biochemical, wildtype MEKK3, multiplex bead flow cytometry, Alexa488-MEK5 | bead-based flow cytometry, Alexa488-MEK5 binding to MEKK3; actives lie on both sides; 0 = blocked by unlabeled MEK5, 100 = vehicle | AID 1529, 2009 | 290,000 compounds, 1.4% hits | binding response (% of control), % at 10 µM | Mitogen-activated protein kinase kinase kinase 3 (Homo sapiens), Q99759;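 active = binding response more than 3 SD above or below the average of its plate-row segment, actives on both sides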;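 note: Alexa488 bead fluorescence after subtracting the streptavidin-only scavenger bead signal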
MEKK2 WT-MEK5 = modulators of MEK5 binding to wildtype MEKK2, primary screen, biochemical, multiplex bead flow cytometry, Alexa488-MEK5 | 290,000 compounds, 1.1% hits | AID 1531, 2009 | Alexa488-MEK5 binding to MEKK2 WT; actives lie on both sides | Mitogen-activated protein kinase kinase kinase 2 (Homo sapiens), Q9Y2U5 | binding response (% of control), % at 10 µM; in the data active = binding response below about 67% or above about 130%
GRK2 aptamer HTS = compounds blocking aptamer binding on GRK2 – biochemical, human GRK2, bead flow cytometry, HTS, primary screen | Beta-adrenergic receptor kinase 1 (Homo sapiens), P25098 | FAM-aptamer displacement from GRK2 | inhibition of aptamer binding, % at 10 µM | 330,000 compounds, 0.59% hits | AID 488847, 2010;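 active = inhibition of aptamer binding above 40%, roughly 3 SD of noise, on plates passing a quality check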;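 note: median bead fluorescence of bound FAM aptamer so fluorescent compounds give negative values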
Target sequence (P25098 whole entry, looked up): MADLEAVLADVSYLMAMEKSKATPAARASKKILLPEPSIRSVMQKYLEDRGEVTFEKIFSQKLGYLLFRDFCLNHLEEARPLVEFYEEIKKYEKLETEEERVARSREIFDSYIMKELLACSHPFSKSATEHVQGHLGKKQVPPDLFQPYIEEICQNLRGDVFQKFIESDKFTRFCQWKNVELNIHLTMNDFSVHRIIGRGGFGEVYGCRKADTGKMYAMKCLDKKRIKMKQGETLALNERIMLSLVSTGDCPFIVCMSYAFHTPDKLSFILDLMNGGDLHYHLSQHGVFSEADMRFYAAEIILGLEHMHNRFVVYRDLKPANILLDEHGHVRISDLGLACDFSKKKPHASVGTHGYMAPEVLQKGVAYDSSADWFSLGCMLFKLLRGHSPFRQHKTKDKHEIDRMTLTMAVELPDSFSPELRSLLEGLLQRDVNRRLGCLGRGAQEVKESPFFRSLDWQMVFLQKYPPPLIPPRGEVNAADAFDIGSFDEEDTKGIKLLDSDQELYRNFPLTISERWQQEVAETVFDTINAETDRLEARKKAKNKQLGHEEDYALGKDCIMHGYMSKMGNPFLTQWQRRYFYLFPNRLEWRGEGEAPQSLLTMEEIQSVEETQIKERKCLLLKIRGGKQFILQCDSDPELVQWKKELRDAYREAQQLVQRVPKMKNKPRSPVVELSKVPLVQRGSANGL
MEKK2 mut-MEK5 = MEK5 binding signal on mutant MEKK2 PB1, primary screen, biochemical, multiplex bead flow cytometry, Alexa488-MEK5. Alexa488-MEK5 binding to MEKK2 mutant. percent response, % at 10 µM. 290,000 compounds, 0.35% hits; in the data active = percent response above about 24%, passing the limit was not always enough
MEKK2wt confirm = modulators of MEK5 binding to wildtype MEKK2, confirmation, biochemical, single concentration, multiplex bead flow cytometry; shares compounds with MEKK3 PB1 HTS; Alexa488-MEK5 binding to MEKK2 WT; actives lie on both sides; binding response (% of control), % at 10 µM; 5,900 compounds, 2.4% hits; in the data active = binding response below about 16% or above about 210%; inactive = in between
MEKK2mut-MEK5 = mutant MEKK2 PB1-MEK5 binding signal retest – biochemical, single concentration, multiplex bead flow cytometry, confirmation; 5,900 compounds, 2% hits; AID 1893, 2009; Alexa488-MEK5 binding to MEKK2 mutant; shares compounds with MEKK3 PB1 HTS; percent response, % at 10 µM; in the data active = percent response mostly above about 71%, no sharp cut-off; inactive = mostly below about 38%;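 note: higher means compound restores mutant binding toward wildtype level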
MEKK3-MEK5 inh = MEKK3 wild-type PB1 binding to MEK5, inhibitors, confirmation, biochemical, bead multiplex flow cytometry, single concentration, wildtype. shares compounds with MEKK3 PB1 HTS. AID 1894, 2009. binding response (% of control), % at 10 µM. 5,900 compounds, 1.8% hits. Alexa488-MEK5 binding to MEKK3; hits give low values;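 active = binding response below 72% of control, or above a set upper limit, though filed actives all read lower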;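 note: 100% = DMSO only wells and 0% = binding blocked by excess unlabeled MEK5; lower values mean stronger disruption of MEK5 binding to MEKK3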
Starred values were filed as active, the others as inactive; . = no result given; [ ] = another dose, or the depositor's remark. The list is not random: actives were taken first. Their share in the collection is about 2.5%.

SMILES	MEKK3 PB1 HTS	MEKK2 WT-MEK5	GRK2 aptamer HTS	MEKK2 mut-MEK5	MEKK2wt confirm	MEKK2mut-MEK5	MEKK3-MEK5 inh
CC(=O)Oc1ccc2c(=O)oc(-c3ccccc3C)nc2c1	104	104	1	-1	.	.	.
CC(C)(C)c1ccc(CSc2ccc(S(=O)(=O)N3CCOCC3)cn2)cc1	.	.	0	.	.	.	.
CCCc1ccc(Oc2cn[nH]c2-c2ccc(O)c(C)c2O)cc1	123*	105	0	3	97	-9	96
NC(=O)CN1CCCN(S(=O)(=O)c2ccc(Br)cc2)CC1	2.0*[inhibitor]	3.0*[inhibitor]	0	-24	100	-4	98
Nc1ccccc1Nc1cc(-c2ccccc2)nn1-c1cccc(Cl)c1	141*	113	1	1	109	2	102
Cc1ccc(N=Nc2cc(C)ccc2O)c(C)c1	5.0*[inhibitor]	8.0*[inhibitor]	17	-42	105	-5	101
Cc1cc(C(=O)OC(C(=O)Nc2ccc(C)c(Cl)c2)c2ccccc2)c(C)o1 (stereo not drawn)	105	147*	4	13	127	10	103
CCn1c(/N=C/c2ccccc2NS(=O)(=O)c2ccc(C)cc2)nc2ccccc21	137*	104	0	0	100	1	104
O=C(COC(=O)c1ccccc1Br)NC1CCCCCCC1	.	.	0	.	.	.	.
Cc1cccc(C(C)(C)C)c1OCCn1ccnc1	-1.0*[inhibitor]	-1.0*[inhibitor]	3	-21	92	-5	98
CCCCCc1cc(=O)oc2c(C(CCN3CCCC(C)C3)c3ccc4c(c3)OCO4)c(OC)cc(OC)c12 (stereo not drawn)	122*	302*	0	74*	270*	109*	118
CC1CCCN(C(=O)C2CCN(S(=O)(=O)c3ccc4c(c3)CC(C)N4C(=O)C3CC3)CC2)C1 (stereo not drawn)	104	104	0	4	.	.	.
Cc1ccc(S(=O)(=O)N(C)C)cc1-n1c(SCC(=O)Nc2ccc(F)c(F)c2F)nc2ccccc2c1=O	148*	106	2	1	97	-4	104
NC(=O)NC(=O)COC(=O)c1cccnc1Nc1ccccc1F	65*[inhibitor]	62*[inhibitor]	1	-49	107	2	107
COC(=O)c1ccc(/C=C(\C#N)c2ccccn2)cc1	2.0*[inhibitor]	1.0*[inhibitor]	1	-47	89	-34	87
O=C(Nc1ccc(Nc2ccccc2)cc1)c1ccc(Cl)cc1	.	.	3	.	.	.	.
O=C(NCc1ccccc1)c1cccnc1Sc1ccccc1	101	103	0	-1	.	.	.
S=c1sc2c(N3CCN(Cc4ccccc4)CC3)ncnc2n1-c1ccccc1	101	99	0	4	.	.	.
O=C1CC(=C(c2ccccc2)c2ccccc2)C(=O)N1CCCN1CCN(c2cccc(Cl)c2)CC1	112	120	0	19	.	.	.
CC(=O)N1CCN(CC(=O)O)CC1	98	92	1	-12	.	.	.
Cc1c(C)n(Cc2ccccc2)c2ccc(C(=O)OCCCN(C)C)cc12	105	158*	0	-2	151	39	104
O=C1CC(N2CCN(Cc3ccc(Cl)cc3)CC2)C(=O)N1CCc1ccccc1 (stereo not drawn)	119	108	0	22	.	.	.
CC(=O)c1cccc(Nc2c([N+](=O)[O-])c(=O)oc3ccccc23)c1	100	97	3	-3	.	.	.
COc1ccc(OC)c(/C=C/C(=O)OCC(=O)N2C(C)CCCC2C)c1 (stereo not drawn)	.	.	5	.	.	.	.
COc1ccc(NC(=O)c2ccccc2NC(=O)CSc2ccccc2)cc1	103	104	0	13	.	.	.
SMILES	MEKK3 PB1 HTS	MEKK2 WT-MEK5	GRK2 aptamer HTS	MEKK2 mut-MEK5	MEKK2wt confirm	MEKK2mut-MEK5	MEKK3-MEK5 inh
Cc1ccnc(NC(=O)CS(=O)(=O)c2ccccc2)c1	99	100	0	-4	.	.	.
O=C(NNc1cc(Cl)ccc1Cl)c1c(F)cccc1Cl	129*	124	0	25	108	5	106
Cc1sc2ncnc(NC3CCN(Cc4ccccc4)CC3)c2c1C	91	89	0	-5	.	.	.
O=c1/c(=C/c2ccco2)sc2n1CN(c1cccc(Br)c1)CN=2	.	.	2	.	.	.	.
CCC(C)[C@H](NC(=O)NCc1cccs1)C(=O)OC (stereo partly drawn)	98	97	0	-1	.	.	.
CN(C)S(=O)(=O)N(CC(=O)Nc1ccc2ccccc2c1)c1ccccc1	114	93	4	17	.	.	.
CCOc1cc(CNCCO)cc(Br)c1OCc1ccc(Cl)cc1Cl	115	212*	8	51*	204	58	110
Cc1cc(Nc2cccc(F)c2)nc(NCc2ccccc2)n1	107	142*	1	41	169	37	107
N#Cc1c2n(c(=S)n(-c3ccccc3)c1=O)CCCCC2	98	94	0	-7	.	.	.
COCc1nnc(NC(=O)C2CC(=O)N(C3CCCCC3)C2)s1 (stereo not drawn)	99	96	1	-6	.	.	.
Fc1ccc(NCc2nnc(SCc3nnc(-c4ccccc4)o3)n2CC2CCCO2)cc1 (stereo not drawn)	124*	123	0	6	91	-5	95
COc1ccc(Cl)cc1NC(=S)NCCCN1CCCC1=O	46*[inhibitor]	63	0	-14	99	2	98
N#C/C(=C/c1ccc(N2CCCCCC2)o1)c1ccc(Cl)cc1	82	65	0	98*	82	-2	86
Cc1ccc2[nH]c(C(=O)NCCN3CCCC3)cc2c1	109	137*	0	9	110	-6	98
CCCCCC(=O)Nc1cccc(C2=NOC3(C2)C[C@H](C(N)=O)N(C(=O)CC#N)C3)c1 (stereo partly drawn)	1.0*[inhibitor]	1.0*[inhibitor]	.	-14	99	-12	100
